TROY signal inh: TROY signaling inhibition | inhibition, % at 10 µM | Q293 LMP1-TROYcd NF-kB luciferase reporter, 4 h | 0.98% of 360,000 active;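 active = compounds whose plate-normalised and pattern-corrected inhibition of the luciferase reporter signal at the single screening dose is 50% or more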
Peg3 prom inh: inhibitors of Peg3 promoter; HeLa PEG-Prom luciferase reporter, luminescence, overnight; inhibition, % at 20 µM; 1.7% of 360,000 active; AID 588405;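 active = inhibition of at least 50% at 20 µM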
LMP1 NFkB inh: inhibitors of Epstein-Barr LMP1-induced NF-kappaB reporter | LMP1-induced NF-kappaB luciferase reporter cells, luminescence | inhibition, % at 12.5 µM | 0.69% of 350,000 active | AID 504558; in the data active = inhibition above about 41%
Shn3 inh set2: inhibitors of Schnurri-3 3'UTR reporter in osteoblasts | 0.52% of 360,000 active | Clone20 osteoblast Shn3 3'UTR firefly luciferase, 24 h | inhibition, % at 12.5 µM;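 active = mean inhibition of at least 75% with every replicate also reaching 75%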
MITF TRPM1 inh: inhibitors of MITF-driven TRPM1 promoter in melanoma cells | SK-MEL-5 TRPM1 promoter luciferase, 24 h | inhibition, % at 12.5 µM | 0.83% of 330,000 active;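 active = mean inhibition across replicates of 60% or more, whatever share of single replicates reaches that level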
TWEAK-Fn14 inh: blocks TWEAK-Fn14 interaction in a reporter cell assay; TWEAK-stimulated Fn14 reporter cells, luciferase luminescence, 8 h; inhibition, % at 10 µM; 2% of 360,000 active; in the data active = inhibition above about 50%
Of the large screens only hits and unclear results are named; the others gave an inactive call; ! = not confirmed by another sample. Most compounds without a hit are left out; they make up all but 4.1% or so of the library.

CC1CCCN(c2ncnc3c2cnn3-c2ccccc2)C1 (stereo unspecified)	TROY signal inh 80, TWEAK-Fn14 inh 92
CC(C)C[C@H]1CNC(=S)N1C[C@H]1CCCN1C[C@H](CC(C)C)N1C[C@H](Cc2ccc(O)cc2)N(CCc2ccccc2)C1=S	Peg3 prom inh 69.2 (no result: LMP1 NFkB inh, MITF TRPM1 inh)
C=CCN(c1ccccc1OC)S(=O)(=O)c1cccc(C(=O)OCC(=O)N2CCOCC2)c1	none
CCc1ccc(-c2cc(C)no2)cc1S(=O)(=O)N1CCN(c2ccccn2)CC1	TROY signal inh 50
COc1ccc(C(=O)Nc2nc(-c3cccs3)cs2)cc1	none
CSc1nc(N)c2c(n1)N(C)C=NS2(=O)=O	none
CC(C)(C)c1ccc(OCC(=O)Nc2ccc3c4c(cccc24)C(=O)NC3=O)cc1	none
CCC(CC)COC(=O)C1=C(C)NC(=O)NC1c1cc(OC)ccc1OC (stereo unspecified)	TWEAK-Fn14 inh 104
CCC(=O)Nc1cccc(-c2cnc3ccccc3n2)c1	none
Cc1ccc(C(C)C)c(OCC(=O)Nc2sc3c(c2C#N)CC(C)(C)NC3(C)C)c1	TWEAK-Fn14 inh 50
CC(C)N(C(=S)Nc1cc(S(=O)(=O)N2CCOCC2)ccc1Cl)c1ccccc1	none
O=C(c1ccc(S(=O)(=O)c2ccc(F)cc2)c([N+](=O)[O-])c1)N1CCCCCC1	Shn3 inh set2 92.2, TWEAK-Fn14 inh 76.5
CCOc1ccc(NC(=O)/C=C/c2ccccc2)c([N+](=O)[O-])c1	none
Nc1nccc(-c2ccc(-n3cnc4ccccc43)cc2)n1	TWEAK-Fn14 inh 53
C[C@H]1CN([C@@H](C)CO)C(=O)CCCn2nncc2CO[C@@H]1CN(C)S(=O)(=O)c1cccc(F)c1	none (no result: MITF TRPM1 inh)
CCCCCCC(=O)Nc1ccc(Br)cn1	none
CCOC(=O)C(C(=O)OCC)C(Nc1cccc(Br)c1)c1ccccc1 (stereo unspecified)	TWEAK-Fn14 inh 71
CN(C)S(=O)(=O)c1ccc(C(=O)Nc2nnc(SCC(=O)N3CCOCC3)s2)cc1	none (no result: MITF TRPM1 inh)
CCCc1[nH]nc2c1C(c1ccccc1OC)C(C#N)=C(N)O2 (stereo unspecified)	none
O=C(O)c1cccc(N/N=C/c2cccnc2)c1	Peg3 prom inh 58
CCOC(=O)Cc1ccc(Nc2nc(NCc3cccs3)nc3ccsc23)cc1	TROY signal inh 55.1, TWEAK-Fn14 inh 65.2 (no result: LMP1 NFkB inh, MITF TRPM1 inh)
Cc1ccc(CS(=O)(=O)c2ccc(C(=O)N3CCN(c4ccccn4)CC3)cc2[N+](=O)[O-])cc1	TWEAK-Fn14 inh 50.3
O=Cc1ccc(Sc2nnc(-c3ccccc3)o2)c([N+](=O)[O-])c1	none
CN(C)c1ccc(/C=N/Nc2nncc3ccccc23)cc1	none
O=C(Nc1cccc(Br)c1)c1cc(S(=O)(=O)N2CCOCC2)cs1	none
COC(=O)C(C)Nc1cccc(Br)c1 (stereo unspecified)	none (no result: Shn3 inh set2)
COC(=O)c1c(NC(=O)COc2ccc(Cl)cc2)sc2c1CC(C)(C)NC2(C)C	Peg3 prom inh 99, MITF TRPM1 inh 82
CC(=O)C1CCC2C3CC=C4N(C)C(=O)CCC4(C)C3CCC12C (stereo unspecified)	none
CN(C)CCCN1c2ccccc2Sc2ccc(C(F)(F)F)cc21	none
COC(=O)c1cc(S(=O)(=O)n2nc(C)c(Br)c2C)c(Cl)cc1Cl	Peg3 prom inh 87
COC(=O)C1=C(C)N(Cc2ccccc2)C(=O)N[C@H]1c1cccc(C(F)(F)F)c1	none (no result: MITF TRPM1 inh)
CN(C)c1nc(Nc2ccccc2)nc(N(C)C)n1	none
Oc1ccc(C[C@H]2CNC(=S)N2CC2CCCN2C[C@H](Cc2ccc(O)cc2)N2C[C@H](Cc3ccccc3)N(CCc3ccccc3)C2=S)cc1 (stereo partly specified)	TWEAK-Fn14 inh 54.9
Cc1cccc(C)c1NC(=O)CN(C)C(=O)Cc1cccc(C(F)(F)F)c1	TWEAK-Fn14 inh 55
O=C(Nc1nc(-c2cccs2)cs1)c1ccc([N+](=O)[O-])o1	MITF TRPM1 inh 86
COc1ccccc1C(=O)NC(CCSC)C(=O)OCC(=O)N1CCCC1=O (stereo unspecified)	none
O=C1C=C(N(CCO)Cc2ccccc2)c2ccccc2C1=O	MITF TRPM1 inh 106.5
c1ccc2c(c1)OCCOCCOCCOCCOCCOc1ccccc1OCCOCCOCCO2	Shn3 inh set2 86

Compound activity (PubChem BioAssay)
